Reference: PubChem BioAssay AID1159580 (chemical genetic matrix, 2015)
Several values for one entry are separate records, joined by “and”; a condition that tells them apart may be missing. Equal values may be shown once. About 2,000 (36%) of roughly 5,500 compounds were called active. Inconclusive results (about 18%) are left out. Cut-off read from the data, not from the text of the source: active = normalized growth mostly below about 0.91 (no sharp cut-off); inconclusive = no clear call, values can overlap the other calls; inactive = mostly above about 0.92. The list shows a part of the results.

Experiment: chemical genetic growth profiling, strain panel (AID 1159580);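 note: tested at 20 µM; growth read once vehicle control cultures reached saturation at 30 °C; 1 = growth at the plate median or of vehicle wells; lower values mean less growth of the strain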
Conditions: S. cerevisiae deletion strains, growth OD

Measured: normalized growth

CC(NC(=S)Nc1ccc(Oc2ccc(Cl)cc2)cc1)c1ccccc1 (configuration not stated)
inactive: locus YAL013W, strain DEP1, stronger effect = lower value 0.973 | locus YAR019C, strain CDC15, stronger effect = lower value 0.952 | locus YBL105C, strain PKC1, stronger effect = lower value 0.965 | locus YBR135W, strain CKS1, stronger effect = lower value 0.956 | locus YBR136W, strain MEC1, stronger effect = lower value 0.968 | locus YBR160W, strain CDC28, stronger effect = lower value 0.976 | locus YBR229C, strain ROT2, stronger effect = lower value 0.983 | locus YCL061C, strain MRC1, stronger effect = lower value 0.983 | locus YDL017W, strain CDC7, stronger effect = lower value 0.979 | locus YDL028C, strain MPS1, stronger effect = lower value 0.971 | locus YDL101C, strain DUN1, stronger effect = lower value 0.978 and 0.974 | locus YDL108W, strain KIN28, stronger effect = lower value 0.965 | locus YDL132W, strain cdc53, stronger effect = lower value 0.964 | locus YDL214C, strain PRR2, stronger effect = lower value 0.94 | locus YDR052C, strain DBF4, stronger effect = lower value 0.955 | locus YDR054C, strain cdc34, stronger effect = lower value 0.965 | locus YDR150W, strain NUM1, stronger effect = lower value 0.97 | locus YDR226W, strain ADK1, stronger effect = lower value 0.953 | locus YDR477W, strain SNF1, stronger effect = lower value 0.937 | locus YEL061C, strain CIN8, stronger effect = lower value 0.961 | locus YER123W, strain YCK3, stronger effect = lower value 0.909 | locus YER133W, strain GLC7, stronger effect = lower value 0.941 | locus YFL009W, strain cdc4, stronger effect = lower value 0.958 | locus YFL029C, strain CAK1, stronger effect = lower value 0.941 | locus YFR003C, strain YPI1, stronger effect = lower value 0.961 | locus YFR019W, strain FAB1, stronger effect = lower value 0.96 | locus YFR028C, strain CDC14, stronger effect = lower value 0.946 | locus YGR040W, strain KSS1, stronger effect = lower value 0.922 | locus YGR052W, strain FMP48, stronger effect = lower value 1.08 | locus YGR078C, strain PAC10, stronger effect = lower value 0.995 | locus YGR092W, strain DBF2, stronger effect = lower value 0.947 | locus YGR229C, strain SMI1, stronger effect = lower value 0.975 | locus YHR079C, strain IRE1, stronger effect = lower value 0.97 | locus YHR082C, strain KSP1, stronger effect = lower value 1.02 | locus YHR087W, strain rtc3, stronger effect = lower value 0.988 | locus YHR205W, strain SCH9, stronger effect = lower value 0.954 | locus YIL147C, strain SLN1, stronger effect = lower value 0.96 | locus YJL095W, strain BCK1, stronger effect = lower value 0.932 | locus YJL128C, strain PBS2, stronger effect = lower value 0.918 | locus YJL157C, strain FAR1, stronger effect = lower value 0.927 | locus YJL187C, strain SWE1, stronger effect = lower value 0.987 | locus YJR016C, strain ILV3, stronger effect = lower value 0.961 | locus YJR043C, strain POL32, stronger effect = lower value 0.998 | locus YJR066W, strain TOR1 (second series), stronger effect = lower value 0.933 | locus YJR066W, strain TOR1, stronger effect = lower value 0.981 | locus YJR075W, strain HOC1, stronger effect = lower value 1.01 | locus YKL048C, strain ELM1, stronger effect = lower value 0.965 | locus YKL067W, strain YNK1, stronger effect = lower value 0.916 | locus YKL101W, strain HSL1, stronger effect = lower value 0.949 | locus YKL193C, strain SDS22, stronger effect = lower value 0.958 | locus YKL203C, strain TOR2, stronger effect = lower value 1.01 | locus YLR058C, strain SHM2 (second series), stronger effect = lower value 0.988 | locus YLR085C, strain ARP6, stronger effect = lower value 0.875 | locus YLR113W, strain HOG1, stronger effect = lower value 0.923 | locus YLR133W, strain CKI1, stronger effect = lower value 0.932 | locus YLR262C, strain YPT6, stronger effect = lower value 0.871 | locus YLR403W, strain SFP1, stronger effect = lower value 0.962 | locus YML070W, strain DAK1, stronger effect = lower value 0.924 | locus YML094W, strain GIM5, stronger effect = lower value 0.905 | locus YMR001C, strain CDC5, stronger effect = lower value 0.968 | locus YMR205C, strain PFK2 (second series), stronger effect = lower value 0.951 | locus YMR219W, strain ESC1, stronger effect = lower value 0.99 | locus YMR263W, strain SAP30, stronger effect = lower value 0.971 | locus YMR277W, strain FCP1, stronger effect = lower value 0.96 | locus YNL006W, strain LST8, stronger effect = lower value 0.965 | locus YNL020C, strain ARK1, stronger effect = lower value 0.911 | locus YNL128W, strain TEP1, stronger effect = lower value 0.964 | locus YNL153C, strain GIM3, stronger effect = lower value 0.985 | locus YNL161W, strain CBK1, stronger effect = lower value 0.973 | locus YNL183C, strain NPR1, stronger effect = lower value 0.955 | locus YNL207W, strain RIO2, stronger effect = lower value 0.959 | locus YNL222W, strain SSU72, stronger effect = lower value 0.965 | locus YNL298W, strain CLA4 (second series), stronger effect = lower value 0.918 | locus YNL307C, strain MCK1 (second series), stronger effect = lower value 0.906 | locus YNL322C, strain KRE1, stronger effect = lower value 1 | locus YNR030W, strain Alg12, stronger effect = lower value 0.944 | locus YOL078W, strain AVO1, stronger effect = lower value 0.954 | locus YOL136C, strain PFK27, stronger effect = lower value 0.929 | locus YOR061W, strain CKA2, stronger effect = lower value 0.941 | locus YOR119C, strain RIO1, stronger effect = lower value 1.04 | locus YOR231W, strain MKK1, stronger effect = lower value 1.01 | locus YOR329C, strain SCD5, stronger effect = lower value 0.976 | locus YPL031C, strain PHO85, stronger effect = lower value 0.93 | locus YPL055C, strain LGE1, stronger effect = lower value 0.905 | locus YPL153C, strain RAD53, stronger effect = lower value 0.937 | locus YPL204W, strain HRR25, stronger effect = lower value 0.899 | locus YPL209C, strain IPL1, stronger effect = lower value 0.967 | locus YPL241C, strain CIN2, stronger effect = lower value 0.93 | locus YPL256C, strain CLN2, stronger effect = lower value 0.915 | locus YPR025C, strain CCL1, stronger effect = lower value 0.961 | locus YPR106W, strain ISR1, stronger effect = lower value 0.949 | locus YPR111W, strain DBF20, stronger effect = lower value 1.01 | locus YPR135W, strain CTF4, stronger effect = lower value 0.97 | strain NNK1, stronger effect = lower value 0.964 | strain TSCII, stronger effect = lower value 0.954
active: locus YLR039C, strain RIC1, stronger effect = lower value 0.78
0.924 (inactive) and 0.84 (active): locus YHR030C, strain SLT2, stronger effect = lower value
